Laboratory results: PubChem BioAssay AID693 (University of Pittsburgh Molecular Library Screening Center, 2007)
Out of some 97,000 compounds screened, about 130 (0.13%) were called active. This is one part of a sample in which actives are shown more often than they occur. Values without a mark were called inactive. Rule as the data show it: active = inhibition above about 34% (passing the limit was not always enough); inactive = the rest.

What follows are molecules tested against Serine/threonine-protein kinase PLK1 (Homo sapiens) (UniProt P53350) (assay: Plk1 polo box domain binding inhibitors, primary screen, biochemical, fluorescence polarization (AID 693)). Settings: Plk1 PBD phosphopeptide binding, stronger effect = higher value,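 tested at about 20 µM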.
Serine/threonine-protein kinase PLK1 (Homo sapiens), sequence (P53350 whole entry, looked up, the tested form may be a part): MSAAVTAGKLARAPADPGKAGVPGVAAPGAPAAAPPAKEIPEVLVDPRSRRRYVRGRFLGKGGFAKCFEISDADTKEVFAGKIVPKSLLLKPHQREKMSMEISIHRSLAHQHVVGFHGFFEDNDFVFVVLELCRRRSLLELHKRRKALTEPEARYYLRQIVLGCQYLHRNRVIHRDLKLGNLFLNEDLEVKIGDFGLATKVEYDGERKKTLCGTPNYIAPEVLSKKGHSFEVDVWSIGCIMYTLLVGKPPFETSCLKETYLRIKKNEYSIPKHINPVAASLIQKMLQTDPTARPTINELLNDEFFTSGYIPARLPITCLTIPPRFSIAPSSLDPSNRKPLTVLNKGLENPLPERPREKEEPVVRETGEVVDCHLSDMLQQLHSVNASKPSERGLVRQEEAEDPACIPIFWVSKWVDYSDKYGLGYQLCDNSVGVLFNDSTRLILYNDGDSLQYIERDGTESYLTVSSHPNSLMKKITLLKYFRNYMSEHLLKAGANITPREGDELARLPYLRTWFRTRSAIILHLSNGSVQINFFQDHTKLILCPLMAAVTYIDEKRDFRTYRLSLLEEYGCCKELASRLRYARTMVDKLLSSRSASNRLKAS

| SMILES | inhibition |
| --- | --- |
| Cc1nnc(NC(=O)Cn2c(=O)sc3ccccc32)s1 | 12.9% |
| CC1(C)CC(=O)C=C(NCc2ccncc2)C1 | 41.4% (active) |
| Cc1noc(/C=C/c2ccco2)c1S(=O)(=O)N1CCC(C(=O)N2CCc3ccccc32)CC1 | -18.1% |
| CCOC(=O)C(=O)Nc1nc(-c2ccccc2)c(CC)s1 | 12.1% |
| CC1(C)CC(=O)C=C(NCCCNC2CCCCC2)C1 | -8.28% |
| COC(=O)c1ccc(Cc2ccccc2)o1 | -14.5% |
| CCCCOc1ccc(N(CC(=O)NCC2CCCO2)C(=O)CCC(=O)Nc2cc(C)ccn2)cc1 (centres undefined) | -5.72% |
| CC(=O)NS(=O)(=O)c1ccc(NC(=O)/C=C/c2ccccc2Cl)cc1 | 18.9% |
| CC(=O)Nc1ccc(OCC(O)CN2CCN(c3ccccc3Cl)CC2)cc1 (centres undefined) | -14% |
| Cc1nc2cc(NC(=O)NCc3ccccc3)ccc2o1 | -8.52% |
| Cc1ccccc1NC(=O)c1ccccc1NS(=O)(=O)c1cccc2cccnc12 | 4.72% |
| N#Cc1ccccc1CN1C(=O)S/C(=C/c2cccn2-c2cccc(C(=O)O)c2)C1=O | -6.67% |
| O=C(CCN1CCc2ccccc2C(O)(c2ccccc2)C1)c1ccc2c(c1)OCCO2 (centres undefined) | 16.3% |
| COc1ccc(OC)c(-n2nnnc2SCC(=O)Nc2cc(C)ccc2OC)c1 | -6.45% |
| CCOC(=O)C1(S(=O)(=O)c2ccc(Cl)cc2)CCN(Cc2ccccc2)CC1 | -3.07% |
| O=C(Nc1ccccc1)OCc1cn(-c2ccc(Cl)cc2)nn1 | 6.75% |
| CCC(=O)NC(Nc1nc2ccc(C)cc2s1)(C(=O)OC)C(F)(F)F (centres undefined) | -11.3% |
| CC1CCC(N2CC(=O)N(Cc3ccc4c(c3)OCO4)C(c3ccc(F)cc3)C2=O)CC1 (centres undefined) | -19% |
| Cc1ccc(S(=O)(=O)Oc2ccc(/C=N/NC(=O)c3c(Cl)cnn3C)cc2)cc1 | 14.5% |
| COc1ccc(S(=O)(=O)Nc2ccc3oc(C)c(C(C)=O)c3c2)cc1 | -17.3% |
| Cc1nn(C)cc1/C=C1\CCC/C(=C\c2cn(C)nc2C)C1=O | -18.6% |
| COCCCNCC(=O)Nc1sc(C)c(C)c1C(=O)OC | -27.8% |
| CCOC(=O)c1c(-c2ccccc2)csc1NC(=S)NC(=O)c1ccccc1 | 12% |
| CCOC(=O)c1cc2n(c1C)-c1ccccc1C2=O | -27.7% |

| SMILES | inhibition |
| --- | --- |
| O=C(NC1CCCCC1)c1cc([N+](=O)[O-])ccc1N1CCOCC1 | 22% |
| O=C(CCc1ccc(S(=O)(=O)NC2CCCCC2)cc1)NCc1ccccc1 | 10.4% |
| CC(=O)NC1(c2cccc(F)c2)CCN(CC(=O)NC(C)C)CC1 | 15.8% |
| COc1ccc(CCNC(=S)NC(=O)/C=C/c2ccc(C)cc2)cc1OC | -11.8% |
| COCCCn1c(SCc2cccc(OC)c2)nc2cc(OC)c(OC)cc2c1=N | -12.2% |
| Cn1c(N)c(C(=O)COC(=O)C23CC4CC(CC(C4)C2)C3)c(=O)n(C)c1=O | -3.11% |
| Cc1cnc(NC(=O)C2CCCC2)s1 | -23.2% |
| CCOc1ccc(CN2CCCN(C)CC2)cc1 | -6.01% |
| COc1ccccc1-c1nc(C#N)c(N2CCC(C(N)=O)CC2)o1 | 33.2% |
| N#CC1=C(N)N(c2ccc(F)cc2)C(=O)C1 | 5.37% |
| COc1ccc(CCN(C(=O)COc2ccccc2)c2nc(-c3ccccc3)cs2)cc1OC | -9.73% |
| Cc1cc(NC(=O)/C=C/C(=O)N(c2ccccc2C)C(C(=O)NC2CCCC2)c2ccc(F)cc2)no1 (centres undefined) | -15.6% |
| CC(C)CCNC(=O)Cn1c(=O)oc2cc(S(=O)(=O)N3CC(C)CC(C)C3)ccc21 (centres undefined) | -16.6% |
| O=c1c2ccccc2nc2n1C(CSc1ccc(Cl)cc1)CN2 (centres undefined) | 23.7% |
| Cc1ccc2[nH]c(=O)c(CN(CCCN(C)C)C(=O)Nc3cccc(Cl)c3)cc2c1 | 3.64% |
| CC(C)OC(=O)CN1C(=O)C(=O)c2ccccc21 | -13.6% |
| O=C1/C(=C\Nc2ccccc2)CCN1c1ncccn1 | 13.5% |
| CCNc1nc(NC(C)C)nc(OCCOC(=O)c2ccccc2)n1 | -7.64% |
| CCOC(=O)c1cc(C#N)c(N2CCCCC2)nc1-c1ccccc1 | 20% |
| C/C(=N\NC(=O)c1ccccc1C)c1ccc(N2CCOCC2)cc1 | -3.42% |
| COC(=O)c1ccc(C(=O)OC)c(NC(=S)N2CCCCC2)c1 | -20.3% |
| COc1ccc(-c2oc(/N=C/N3CCCC3)c(C#N)c2-c2ccc(OC)cc2)cc1 | -15.2% |
| O=C(NCCc1ccccc1)/C(=C\c1ccc([N+](=O)[O-])cc1)NC(=O)c1ccccc1 | 55.4% (active) |
| O=[N+]([O-])c1cccc(-c2nnc3c4ccccc4c4ccccc4n23)c1 | -7.67% |

| SMILES | inhibition |
| --- | --- |
| CC(C)(C)NC(=O)Cn1cnc([N+](=O)[O-])n1 | -13.3% |
| Cc1nnc(SCC(=O)N/N=C/c2cn(-c3ccccc3)nc2-c2ccc(F)cc2)n1-c1ccccc1 | -7.66% |
| CC(=O)c1sc(NC(=O)c2cccc3ccccc23)nc1C | -23.4% |
| COc1ccc(C(=O)Nc2nc(-c3ccc(OC)cc3)c(-c3ccc([N+](=O)[O-])cc3)s2)cc1 | -2.13% |
| C=C(Cl)COC(=O)C1C2C=CC(C2)C1C(=O)O (centres undefined) | 3.3% |
| CN1CC(c2ccccc2)C2(COc3ccccc3C2=O)C12C(=O)Nc1ccccc12 (centres undefined) | 5% |
| O=c1c2ccccc2nnn1CSc1nnnn1-c1ccccc1 | -3.85% |
| CCC(c1nnnn1C(C)(C)C)N(Cc1cc2cccc(C)c2n2nnnc12)C1CCCC1 (centres undefined) | -13.2% |
| CO/N=C(/CS(=O)(=O)c1ccc(Br)cc1)c1ccc(OC)cc1 | 2.77% |
| Cc1c(NC(=O)CCCOc2ccccc2)cccc1[N+](=O)[O-] | 6.93% |
| O=C(NCCCN1CCOCC1)c1cnn2c(-c3ccccc3)cc(-c3ccccc3)nc12 | -14.2% |
| CC1(C)CC(=O)C=C(NCCN2CCNCC2)C1 | -22% |
| COc1ccc(-c2nnc(SCC(=O)c3ccc4c(c3)OCCO4)o2)cc1 | -3.12% |
| Cc1ccc(C2NC(=S)NC3=C2N2CCC3CC2)cc1 (centres undefined) | 3.93% |
| CCCCCN1CC(O)=C(c2ccccc2)C1=N | -1.22% |
| CNC(=O)/C(=C\C=C\c1ccccc1)NC(=O)c1ccc([N+](=O)[O-])cc1 | -9.26% |
| COCc1cc(C)nc2sc(C(=O)NC3CCCCC3)c(N)c12 | -36.6% |
| COc1ccccc1OCc1nc2ccccc2s1 | 7.18% |
| Clc1ccc(-c2cc(COc3ccccc3)no2)cc1Cl | -15.4% |
| COC(=O)c1sccc1NC(=O)CCC1CCCC1 | -8.56% |
| O=C(CSCc1ccccc1Cl)NNC(=O)c1ccccc1 | -5.03% |
| CCOc1cc(CNCCN(C)C)c(Cl)cc1OCC(=O)NCCc1ccccc1 | 9.84% |
| O=C(NC1CCCC1)C(c1ccccn1)N(C(=O)c1csnn1)C1CCCC1 (centres undefined) | -11.5% |
| COc1ccc(C(C)=O)cc1CN1C(=O)NC2(CCCCC2C)C1=O (centres undefined) | 3.66% |

| SMILES | inhibition |
| --- | --- |
| N#CCSc1nc2ccc(N3CCOCC3)cc2c(=O)n1CCc1ccccc1 | -3.34% |
| Cc1[nH]c(=O)c(C(=O)/C=C/c2ccccc2)c2c1CCCC2 | -8.98% |
| Nc1ccccc1SCc1cc([N+](=O)[O-])cc2c1OCOC2 | 17.1% |
| Cc1ccc(NC(=O)COc2ccc(-n3ccnc3)cc2)cc1Cl | 2% |
| CCS(=O)(=O)Nc1ccc(C2=NN(S(=O)(=O)c3ccc(F)cc3)C(c3ccco3)C2)cc1 (centres undefined) | 11% |
| CCCCCCC(=O)Nc1nc(C)c(-c2csc(Nc3cccc(OC)c3)n2)s1 | -14.7% |
| Cc1nn(C)cc1C(=O)NNC(=S)Nc1ccc(Cl)cc1 | -11.1% |
| O=C(c1ccco1)N1CCN(C(=O)C2CCCN(S(=O)(=O)c3cccc4nsnc34)C2)CC1 (centres undefined) | -29.8% |
| CCC(C)c1ccc(O)c(/C=N/O)c1 (centres undefined) | 8.06% |
| O=c1c([N+](=O)[O-])cc(C(F)(F)F)cn1Cc1cccc(Cl)c1 | 2.97% |
| Cc1ccc(Cl)cc1NC(=O)COC(=O)C1CCCCC1 | -19.8% |
| COc1ccc(NS(=O)(=O)c2ccc(NC(=S)NC(=O)CC(C)C)cc2)cc1 | 3.41% |
| CCC1(C)Cc2c(sc3nnn(CC(=O)Nc4ccc(Cl)cc4)c(=O)c23)CO1 (centres undefined) | -26.3% |
| CC(=O)c1ccc2c(ccc3ccccc32)c1 | -3.5% |
| COC(=O)c1ccc(OCC(=O)NC(C)(C)C)cc1 | 5.58% |
| COc1ccccc1NC(=O)CC(NCCN(C)C)C(=O)O (centres undefined) | 0.85% |
| O=C(CCc1ccccc1)NCc1cccnc1 | 22.9% |
| O=C(N/N=C/c1ccc(O)c(O)c1)C1c2ccccc2Oc2ccccc21 | -30.1% |
| COc1cc(/C=C2/C(=O)ON=C2C)ccc1OCc1ccccc1F | -10.3% |
| Cc1cccc(COc2ccccc2/C=N/Nc2ccc([N+](=O)[O-])cc2)c1 | 0.38% |
| COc1cc(/C=N\NC(=O)CNC(=O)c2cccc([N+](=O)[O-])c2)ccc1O | -17.4% |
| COC(=O)c1ccccc1NC(=O)Cc1ccccc1OC | 12.5% |
